aSyn 5UTR act = Activators via SNCA 5'UTR binding, MLPCN. alpha-synuclein 5'UTR reporter, activators screen. activity score, % (tested at 7.5 µM), hits read low. 7.1% of 300,000 active; in the data active = activity score below about -60%
* hit, by the source's call. A selection follows.

SMILES | aSyn 5UTR act
C/C(=N\NC(=O)c1ccco1)c1ccc(-c2ccccc2)cc1 | -126*
COC(=O)c1ccccc1NC(=O)c1ccc(-c2ccc(Br)cc2)o1 | -106*
COc1cc(/C=N/OCC(=O)NC2CCCCC2C)ccc1OCc1ccc(Cl)cc1 (centres undefined) | -98*
Cc1cccc(-n2c(N)c(C(=O)NCCN3CCOCC3)c3nc4ccccc4nc32)c1 | -83*
COc1ccccc1-c1nc(-c2ccncc2)no1 | -123*
O=[N+]([O-])c1cc(-c2ccc(C(=S)N3CCOCC3)o2)ccc1Cl | -72*
CCn1c(C)nc2c(C)[n+](CC(=O)c3ccc(Br)cc3)ccc21 | -106*
COc1cc(OC)cc(C(=O)Nc2sc3c(c2C(N)=O)CCC3)c1 | -105*
Cc1ccccc1Nc1nc(-c2sc(NC(=O)c3cccc(Cl)c3)nc2C)cs1 | -145*
CC(C)CC(=O)Nc1ccc2nn(-c3ccccc3)nc2c1 | -178*
Cc1ccc(S(=O)(=O)N2CCCC(C(=O)Nc3ccc(NC(=O)c4ccccn4)cc3)C2)cc1 (centres undefined) | -74*
COc1ccc(C(=O)NCC(=O)c2ccccc2)cc1 | -102*
COc1cccc(NC(=O)CN(C)C(=O)C2CCN(C(=O)c3ccccc3C)CC2)c1 | -97*
Cn1c(C(=O)Nc2ccc3c(c2)OCCO3)cc2sccc21 | -87*
COc1ccc(NC(=O)c2cccs2)cc1O | -135*
COc1ccccc1NC(=O)c1oc2ccc(C)cc2c1C | -203*
Cc1ccc(-c2csc(NC(=O)c3cccc(S(=O)(=O)N4CCN(C)CC4)c3)n2)cc1 | -66*
O=C(COc1ccc2ccccc2c1)N1CCCC1 | -68*
COc1ccc(OC)c(NC(=O)c2[nH]c(C)c(C(C)=O)c2C)c1 | -85*
CCn1cnc2sc(C(=O)Nc3ccc4c(c3)OCO4)c(C)c2c1=O | -145*
CN[C@H]1CCc2cc(OC)c(OC)c(OC)c2-c2ccc(N(C)CC(OC)OC)c(=O)cc21 | 70
Cc1ccnc(NC(=O)C2CCN(S(=O)(=O)c3ccc(C)c(C)c3)CC2)c1 | -81*
OCCNCc1ccc(OCc2ccc(Cl)cc2Cl)cc1 | -84*
Cc1ccc(C)c(-c2nnc(NC(=O)c3ccc([N+](=O)[O-])o3)o2)c1 | -63*
Cc1ccc(C(=O)Sc2cccccc2=O)cc1 | -109*
SMILES | aSyn 5UTR act
Cc1ccc(OCc2nc(-c3ccccc3)no2)c(C)c1 | -212*
CCN1CCc2c(sc(NC(=O)c3ccc4ccccc4c3)c2C(N)=O)C1 | -194*
COc1ccc(/C=C/C(=O)Nc2ccccc2C(=O)NCC(c2ccc(OC)cc2)N(C)C)cc1 (centres undefined) | -80*
Cc1ccc(/C(N)=N/OC(=O)CCC2CCCC2)cc1 | -85*
C=CCn1cnc2c(nnn2-c2ccc(C)c(C)c2)c1=O | -122*
COC(=O)CN1C(=O)S/C(=C/c2cc(C)n(C)c2C)C1=O | -167*
COc1ccc(-c2csc(NC(=O)c3ccccc3F)c2C(=O)O)cc1 | -89*
Cc1cc2nc(-c3ccc(SCc4ccc(C(=O)O)cc4)nc3)[nH]c2cc1C | -160*
Cc1ccccc1-c1nnc(-c2ccccc2)o1 | -138*
Cc1ccc(NC(=S)Nc2cccc3ccccc23)cc1 | -65*
Cc1ccc(OCC(=O)O/N=C(\N)c2ccccn2)cc1C | -99*
COc1cccc(Nc2ncnc3c2cnn3-c2cccc(C)c2)c1 | -137*
Cc1csc2ncc(C(=O)Nc3ccccc3Cl)c(=O)n12 | -204*
CN(C)c1ccc(C(=O)/C=C/c2ccco2)cc1 | -226*
O=C(Nc1ccc(F)cc1)c1ccc2nsnc2c1 | -175*
CC1(C)CN(c2ccc(N3CC(C)(C)C3=O)cc2)C1=O | -70*
c1ccc(Sc2cccc3ccccc23)c(CNC2=NCCN2)c1 | 61
COc1ccc(OC)c(-c2csc(NC(=O)c3ccc(F)cc3)n2)c1 | -202*
O=C(Nc1ccc(C#Cc2ccccc2)cc1)C1CC1 | -113*
CC(C)Oc1ccc(Nc2ncnc3ccccc23)cc1 | -136*
COCCNC(=O)/C(C#N)=C/c1cc(C)n(C2CCCCC2)c1C | -101*
COc1ccc(Nc2nc3ccccc3s2)cc1 | -159*
O=C(N/N=C/c1cccc2ccccc12)c1cccs1 | -164*
O=C1CSC2=NCN(c3ccc4c(c3)OCO4)CN12 | -147*
CCC(C)N(CC(=O)Nc1cccc(C)c1C)C(=O)CCl (centres undefined) | -88*
SMILES | aSyn 5UTR act
CCCCN(CC)CCNC(=O)c1cc2c(-c3ccccc3F)nn(C)c2s1 | -75*
O=C(Nc1ccc(Cl)cc1)Nc1ccc2c(c1)OCO2 | -134*
Cc1nc(NC(=O)/C=C/c2ccco2)sc1C | -199*
CCc1ccc(NC(=O)c2[nH]c(C)c(C(C)=O)c2C)cc1 | -223*
Cn1c(SCC(=O)c2ccccc2)nnc1-c1ccccn1 | -128*
O=C(O)c1ccc(-c2nc(-c3ccc(Cl)cc3Cl)cs2)cc1 | -179*
CCOc1ccc(C(=O)NC(=S)Nc2cccc(S(=O)(=O)NC3=NCCC3)c2)cc1 | 111
COc1cccc(-c2nnc(Nc3nc4c(F)cccc4s3)o2)c1 | -145*
O=C(/C=C/c1ccccc1)NC(=S)NNC(=O)c1cnccn1 | 87
COc1ccc2c(c1)c(/C=N/Nc1nc3ccccc3[nH]1)c(C)n2C | -115*
CCCCN(Cc1ccccc1)c1ncnc2nc[nH]c12 | -63*
S=C(Nc1ccccc1)c1nc2ccccc2s1 | -170*
COc1cc2c(cc1NC(=O)Nc1ccccc1)oc1ccccc12 | -67*
O=C(CSc1nnc(-c2ccccn2)o1)Nc1ccc(F)cc1 | -94*
COc1ccccc1C(=O)NNC(=O)c1ccccc1 | -74*
CCCCCc1nc2c(=O)[nH]c3ccccc3c2o1 | -78*
O=C(Nc1ccc2nccnc2c1)c1cnccn1 | -79*
COc1ccc(/C=C2/SC(=O)NC2=O)cc1 | -118*
O=C(NCCCn1ccnc1)c1cc2ccccc2oc1=O | -65*
Oc1c(C=Nc2ccccc2Cl)[nH]c2ccccc12 | -101*
COc1cccc(NC(=O)CN(C)C(=O)CNC(=O)c2ccc(Oc3ccccc3)cc2)c1 | -124*
Cc1ccc(Nc2nc(-c3c(C)nc4ncccn34)cs2)cc1 | 84
Cc1ccc(-c2nc(-c3ccccc3)no2)cc1 | 57
COc1cccc(NS(=O)(=O)NC(=O)c2cn(C)c3ccccc23)c1 | -69*
O=C(CCS(=O)(=O)c1ccccc1)N(CCCN1CCOCC1)c1nc2ccccc2s1 | -106*
SMILES | aSyn 5UTR act
Cc1nc(Cl)sc1C(=O)Nc1ccccc1 | -67*
COc1ccc(C(=O)Nc2cc3c4c(c2)CC(=O)N4CCC3)c(OC)c1 | -90*
COc1ccc(Nc2cc(C)c3ccccc3n2)cc1 | -101*
Cn1nccc1C(=O)N/N=C/c1c(O)ccc2ccccc12 | 92
COc1ccc(C(=O)/C=C/C(=O)N(CC(=O)NCCC(C)C)Cc2cccs2)c(O)c1 | 61
O=C(NNC1=C(C(=O)C(F)(F)F)CCC1)c1cccc(O)c1 | -153*
Cc1ccccc1CN1CCN(c2nc3ccccc3s2)CC1 | -146*
